Shown are actives, neighbours in structure and some others; about 7.8% of the full set was active somewhere.
Vaccinia mCherry: inhibitors of vaccinia virus infection (mCherry reporter signal); Vaccinia virus mCherry reporter infection, fluorescence; Potency, µM (top dose mostly 36.5 µM), inactives show top-dose activity change, negative = inhibition, most hits filed as inhibitors; actives 0.63% (n = 310,000); AID 720579; calls by dose curve; tested in A549 cells; also: potency is read from the fitted curve at half-maximal effect; nearly all actives have a fitted effect of over 35% in size
Vaccinia Venus: inhibitors of vaccinia virus (Venus reporter). Vaccinia virus Venus reporter expression, fluorescence. actives 0.46% (n = 330,000). Potency, µM (titrated, usually from 36.5 µM), inactives show at the top dose activity change, negative = inhibition, actives largely listed as inhibitors. AID 720580; calls by dose curve; tested in A549 cells; also: potency is read from the fitted curve at half-maximal effect; nearly all actives have a fitted effect of over 30% in size
Marburg entry inh: Marburg virus entry inhibition. Marburg virus pseudotyped entry inhibition, cell reporter. Potency, µM (highest dose often 37.8 µM), without a hit: top-dose activity change, negative = inhibition, most hits filed as inhibitors. actives 1.8% (n = 300,000). AID 540276; calls by dose curve; tested in HEK293 cells; also: potency is read from the fitted curve at half-maximal effect
LASV entry inh: blocks Lassa virus binding to or entry into cells; Lassa virus pseudotype entry inhibition, cell reporter; Potency, µM (doses to about 37.9 µM), for inactives: at the highest dose activity change, negative = inhibition, most hits filed as inhibitors; actives 1.2% (n = 300,000); AID 540256; calls by dose curve; tested in HEK293 cells; also: potency is read from the fitted curve at half-maximal effect; nearly all actives have a fitted effect of over 50% in size
HCMV inh: inhibitors of human cytomegalovirus; actives 4.5% (n = 410,000); activity change, negative = inhibition, % at 57.5 µM; HFF cells, HCMV-luciferase reporter, 72 h; stronger effect = lower value; AID 1259415; in the data active = activity change below about -60%; inconclusive = no clear call, values can overlap the other calls; inactive = above about -39%
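Luciferase read-out from HCMV-luciferase-infected HFFs (MOI 1 PFU/cell) 72 h post infection at 37C; compounds added after 16 h cell attachment; activity normalized between buffer-only basal and Salinomycin (10uM) inhibitor controls.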
HCV inh: inhibitors of hepatitis C virus infection | Huh7.5.1 HCVcc-Cre infection, luciferase reporter, 44 h | Potency, µM (doses to about 41.8 µM), for inactives: at the highest dose activity change, negative = inhibition, actives largely listed as inhibitors | actives 3.4% (n = 340,000); active = well fitted inhibition curve with a large enough effect; inconclusive = small, poorly fitted or top-dose-only effect, or another doubt; inactive = no such curve, though single readings can be large or run the other way; also: potency is read from the fitted curve at half-maximal effect
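Antiviral activity was scored by luciferase reporter output from cells infected with HCVcc-Cre (~0.5 moi) in presence of compound, 44 h infection period, cells seeded 1,000/well 4 h prior.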
The depositor's hits bear a star; i = inactive; ? = inconclusive; nt = no result shown; + = active, no number; [ ] = remark or other dose. % is scaled to controls: 0 for no effect and ±100 for the full control effect.

SMILES | Vaccinia mCherry | Vaccinia Venus | Marburg entry inh | LASV entry inh | HCMV inh | HCV inh
O=C(CCl)NCc1c(Cl)cccc1-n1cccc1 | nt | nt | ? | ? | -98* | ?
COc1ccc(-c2noc(-c3ccc(NCc4ccccc4OC)c([N+](=O)[O-])c3)n2)cc1 | -5% | 4% | 16%[46.1 µM] | 17%[46.1 µM] | 12 | nt
COC(=O)c1c(-c2ccc(C)cc2)csc1NC(=S)NC(=O)c1ccc(F)cc1 | i | -10% | 9% | 1% | 1 | 2%
CCOC(=O)c1[nH]c(C)c(CCC(=O)Nc2ccc(C)cc2Cl)c1C | -12% | -5% | nt | -2%[46.1 µM] | -6 | nt
COc1ccccc1CNC(=O)CCCc1nnc2n(CC(C)C)c(=O)c3sccc3n12 | -10% | -2% | nt | -19%[46.1 µM] | ? | nt
CCOC(=O)c1[nH]c2ccccc2c1NC(=O)c1ccc(OC)c(OC)c1 | -11% | -12% | -3%[46.1 µM] | 7%[46.1 µM] | 53 | nt
CN(Cc1ccccc1)C(=O)c1cccc(NC(=O)Cc2ccc(NC(=O)C3CCN(C(=O)C4CCC4)CC3)cc2)c1 | -15% | 0% | nt | nt | -23 | 14µM*
O=Cc1ccc(I)cc1 | -3% | -15% | nt | nt | nt | nt
COc1ccc(-c2c3c(=O)n(C)c(=O)n(C)c3c3n2-c2ccccc2NC3c2ccc(O)cc2O)cc1 (stereo not drawn) | -22% | -9% | 9%[46.1 µM] | 1%[46.1 µM] | 1 | nt
Cc1ccc(C)c(S(=O)(=O)c2cn(Cc3ccccc3)c3cc(F)c(F)cc3c2=O)c1 | -8% | -14% | ? | -17%[46.1 µM] | -19 | nt
C/C(=N\NC(=O)c1ccc(F)cc1)c1ccccn1 | ? | ? | nt | nt | -98* | 2.5µM*
Cc1ccc(-c2cn(-c3cccc(Cl)c3)c(S(=O)(=O)CC(=O)Nc3ccccc3F)n2)cc1 | -26% | -18% | -1%[46.1 µM] | -6%[46.1 µM] | 69 | nt
COc1ccccc1NC(=O)c1ccccc1C(=O)Nc1ccccc1OC | -12% | -15% | 4% | -27% | -11 | 8%
CCc1cccc(N2C(=O)CSC23C(=O)N(Cc2ccccc2F)c2ccccc23)c1 (stereo not drawn) | -22% | -8% | nt | 10µM* | -24 | nt
CCOC(=O)n1c(=O)n(C)c2ccc(Cl)cc21 | i | -3% | -1%[46.1 µM] | 9% | -19 | 3.2µM*
CC[n+]1ccc(/C=C/c2c[nH]c3ccccc23)cc1 | nt | nt | nt | nt | -94* | 2.8µM*
Cc1ccc(S(=O)(=O)N2CCN(c3c([N+](=O)[O-])cc(C(F)(F)F)cc3[N+](=O)[O-])CC2)cc1 | i | -14% | 9% | -19% | -20 | -7%
CC1(C)O[C@H]2[C@@H](O1)[C@@H](C(=O)Nc1cc(F)ccc1F)O[C@@H]1OC(C)(C)O[C@@H]12 | -7% | -9% | 12%[46.1 µM] | 2%[46.1 µM] | -89* | nt
c1cncc(-c2nc3cc4ccccc4cc3[nH]2)c1 | -2% | -14% | ? | -24% | 171 | ?
CCC(=O)C[C@@H](NC(=O)OC)c1ccc(F)cc1 | nt | nt | 6%[14.2 µM] | nt | nt | nt
c1ccc2cc(N3CCCCC3)ccc2c1 | ? | -14% | -9%[46.1 µM] | 1%[46.1 µM] | -25 | 14%
CC(Oc1cc(-n2cnc3ccc(OC4CCN(C)CC4)cc32)sc1C(N)=O)c1ccccc1Cl (stereo not drawn) | nt | nt | nt | 0.2µM* | nt | nt
CN1[C@@H]2CC[C@H]1CC(OC(=O)[C@@H](O)c1ccccc1)C2 (stereo partly drawn) | nt | nt | 28% | nt | nt | nt
Cc1ccc(S(=O)(=O)N2CCN(c3ccc(C(F)(F)F)cc3[N+](=O)[O-])CC2)cc1 | -26% | ? | 8.9µM* | ? | -77* | ?
O=C(c1cc(S(=O)(=O)N2CCCC2)c[nH]1)N1CCN(c2cccc(Cl)c2)CC1 | ? | ? | nt | 3%[46.1 µM] | -102* | nt
SMILES | Vaccinia mCherry | Vaccinia Venus | Marburg entry inh | LASV entry inh | HCMV inh | HCV inh
Cc1ccc(S(=O)(=O)NCC2CCCO2)cc1 (stereo not drawn) | -14% | -10% | 29% | 10% | 18 | 21%
CC(=O)Nc1cccc(C(=O)/C=C/c2ccc(/C=C/C(=O)c3cccc(NC(C)=O)c3)cc2)c1 | nt | nt | nt | nt | -88* | ?
CC(C)(C)c1ccc(C(=O)Nc2ccc(Oc3cccnc3)nc2)cc1 | -24% | ? | 9% | ? | -66* | 2.8µM*
COCC(C)n1c(C)cc(C(=O)COC(=O)c2c(NC(C)=O)sc(C)c2C)c1C (stereo not drawn) | -17% | -10% | 2.6µM* | ? | -5 | ?
O=C(N/N=C/c1c(O)n(-c2ccccc2Cl)c(=O)c2ccccc12)C1COc2ccccc2O1 (stereo not drawn) | -16% | -1% | ? | ? | nt | -4%
COc1ccc(-c2sc3cc(OC)c(OC)cc3c2C#CCO)cc1 | -20% | ? | nt | nt | 3 | 1µM*
COc1ccc(CNC(=O)c2ccc3c(=O)n(-c4ccccc4)c(=O)[nH]c3c2)cc1 | -4% | 0% | -12%[46.1 µM] | ? | nt | ?
COc1cccc(-c2cnc(NCc3ccccc3Cl)n2C)c1 | -30% | -29% | ? | -28%[46.1 µM] | -25 | nt
CCc1ccc(C2c3[nH]c4ccccc4c3CCN2C(=O)c2ccc(=O)n(C)n2)cc1 (stereo not drawn) | -10% | -16% | 11µM* | ? | 36 | 0%
CS(=O)(=O)c1ccc(Nc2nccc3[nH]c(-c4ccsc4)cc23)cc1 | nt | nt | nt | nt | -9 | nt
Cc1nn(-c2cc(N3CCCCC3)ccc2N)c(=O)c2ccccc12 | i | -15% | 4% | -12%[14.3 µM] | nt | 13%
CCn1c(COc2ccc(=O)n(-c3ccccc3)n2)nnc1SCc1ccccc1C | nt | nt | -20% | -16% | -65* | 17%
COc1ccc(-c2sc3ccc(N4CCOCC4)cc3c2C#Cc2ccsc2)cc1 | ? | -19% | nt | nt | -29 | ?
COc1ccccc1NS(=O)(=O)c1cccc(C(=O)N/N=C/c2ccc3c(c2)OCCO3)c1 | -15% | -14% | 0% | 10% | -63* | 3%
Cc1ccc2c(CC(=O)OCc3nc(N)nc(Nc4ccccc4C)n3)coc2c1 | nt | nt | 15µM* | -3% | -28 | -20%
Cc1ccc2cc(CN(Cc3ccccc3)Cc3nnnn3C3CCCC3)c(=O)[nH]c2c1 | -17% | ? | ? | -16% | -37 | ?
Cc1cc2c(=O)n(Cc3ccco3)c(SCC(=O)c3ccc(Cl)s3)nc2s1 | nt | nt | ? | ? | -65* | ?
O=C(Nc1cccc(C(F)(F)F)c1)Nc1cccs1 | -26% | ? | -13%[46.1 µM] | nt | -80* | nt
Cc1nnc(N2CCCC(C(=O)NCc3ccccc3)C2)c2nn(-c3ccccc3)c(C)c12 (stereo not drawn) | -20% | -18% | nt | 17%[46.1 µM] | 1 | nt
Cc1ccc2c(c1)C1CN(C)CCC1N2Sc1ccccc1[N+](=O)[O-] (stereo not drawn) | ? | -4% | ? | 7.1µM* | -9 | -11%
O=C(COC(=O)/C=C/c1ccc(OC(F)F)cc1)NCc1cccs1 | -13% | -13% | 9% | ? | -64* | 11%
Cc1nnsc1NC(=O)OCc1ccc(Cl)cc1Cl | nt | -12% | 2% | 3% | 9 | -26%
CCc1ccc(NC(=S)Nc2cccc3cnccc23)cc1 | -13% | -1% | ? | ? | -12 | 10µM*

Screening results from PubChem BioAssay.
